Active and inactive are the calls of the source. Unless noted, how the calls were made is not given here.
Tests used:
[1] = HepG2 liver cancer cell viability effects, profiling panel, resazurin fluorescence, 24 h, PK04 Diversity Set (AID 1172); details: higher = more signal
[2] = basal S. cerevisiae growth modulation, no modifier, primary screen, OD600, strain BY4716, 24 h, basal condition (AID 1173); details: OD600, 24 h, higher = more signal, called active from +8 up or from −8 down
[3] = MM1S myeloma cell viability, profiling panel, resazurin fluorescence, basal, 24 h, PK04 Diversity Set (AID 1174); details: higher = more signal, called active from +8 up or from −8 down;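 further: MM1S multiple myeloma cell line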
[4] = molecular target: Dihydroorotate dehydrogenase (quinone), mitochondrial (Plasmodium falciparum (isolate 3D7)) (UniProt Q08210); test: PfDHODH enzyme inhibitors, primary screen, biochemical, C-terminal His tag, absorbance 600 nm (AID 1175); details: DCIP absorbance 600 nm, higher = more signal, called active from +8 up or from −8 down;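 further: recombinant parasite enzyme with a five histidine tag at its C terminus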
[5] = P. aeruginosa biofilm formation inhibitors, primary screen, strain PAO1, LB-PBS medium, absorbance 600 nm (AID 1176); details: P. aeruginosa PAO1 growth/biofilm, A600, 12 h; higher = more signal
[6] = S. cerevisiae RM11-1a growth modifiers, primary screen, strain RM11-1a, OD600, basal, 24 h (AID 1177); details: OD600, 24 h, higher = more signal, called active from +8 up or from −8 down;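 further: cultures grown under basal conditions with no added stressor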
[7] = E. coli acrAB mutant growth effects, primary screen, E. coli filamentation inducers, strain DRC39, OD650, 24 h (AID 1178); details: higher = more signal, called active from +8 up or from −8 down;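 further: growth measured as culture turbidity by optical density at 650 nm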
[8] = E. coli acrAB mutant growth effects, primary screen, E. coli filamentation inducers, strain DRC39, OD650, 48 h (AID 1179);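 further: screen aims at cell division blockers that make cells filament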; details: E. coli DRC39 delta-acrAB growth, higher = more signal, called active from +8 up or from −8 down
[9] = RPMI8226 myeloma cell viability, profiling panel, resazurin fluorescence, basal, 24 h, PK04 Diversity Set (AID 1180); details: higher = more signal;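 further: RPMI8826 multiple myeloma cell line at 5000 cells per well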
[10] = molecular target: E3 ubiquitin-protein ligase XIAP (Homo sapiens) (UniProt P98170); test: XIAP binders, primary screen, biophysical, small-molecule microarray, fluorescence 635 nm (AID 1181); details: small-molecule microarray binding, higher = more signal;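 further: score merges 667 nm emission and signal to noise over triplicate slides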
[11] = tested on: XIP peptide (Xip251-270) binding; test: small-molecule binders of XIP peptide, primary screen, biochemical, small-molecule microarray, fluorescence 635/667 nm, 0.1 µg/mL protein (AID 1182); details: fluorescent protein binding, 635 nm, higher = more signal, called active from +8 up or from −8 down
XIP peptide (Xip251-270) = test: small-molecule binders of XIP peptide, primary screen, biochemical, small-molecule microarray, fluorescence 635/667 nm, 0.5 µg/mL protein (AID 1183); details: small-molecule microarray binding, fluorescence 635 nm; higher = more signal
[12] = Plasmodium falciparum growth inhibition, primary screen, strain 3D7, DAPI fluorescence, 100 nL (AID 1184);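 further: parasites grown inside human red blood cells in medium with human serum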; details: P. falciparum 3D7 growth, 3 d, higher = more signal
[13] = molecular target: Homeobox protein Hox-A13 (Mus musculus) (UniProt Q62424); test: inhibitors of HoxA13-DNA binding, primary screen, biochemical, fluorescence polarization, labeled oligonucleotide (AID 1185); details: 15 min, higher = more signal, called active from +8 up or from −8 down
[14] = inhibitors of hydroxyurea-induced Chk1 phosphorylation, primary screen, imaging, HeLa, phospho-Chk1 antibody, percent positive cells (AID 1186); details: hydroxyurea-induced phospho-Chk1 immunofluorescence imaging, higher = more signal
[15] = inhibitors of hydroxyurea-induced Chk1 phosphorylation, primary screen, imaging, HeLa, phospho-Chk1 nuclear intensity (AID 1187); details: hydroxyurea-induced phospho-Chk1 immunofluorescence imaging, higher = more signal

E3 ubiquitin-protein ligase XIAP (Homo sapiens), sequence (P98170 whole entry, looked up): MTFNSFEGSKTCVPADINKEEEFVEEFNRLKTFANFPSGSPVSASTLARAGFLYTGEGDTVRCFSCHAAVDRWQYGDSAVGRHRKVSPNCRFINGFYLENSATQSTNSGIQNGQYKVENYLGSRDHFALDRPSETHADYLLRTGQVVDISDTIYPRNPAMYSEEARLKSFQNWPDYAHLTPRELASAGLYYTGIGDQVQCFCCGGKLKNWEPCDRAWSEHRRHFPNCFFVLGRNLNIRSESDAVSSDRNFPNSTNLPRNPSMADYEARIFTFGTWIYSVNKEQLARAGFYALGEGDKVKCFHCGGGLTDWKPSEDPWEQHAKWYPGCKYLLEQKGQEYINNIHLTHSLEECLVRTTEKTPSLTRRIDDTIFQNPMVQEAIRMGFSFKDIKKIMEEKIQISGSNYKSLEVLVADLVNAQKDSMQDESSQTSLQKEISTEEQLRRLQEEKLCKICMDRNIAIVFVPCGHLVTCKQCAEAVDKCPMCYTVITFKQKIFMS
Dihydroorotate dehydrogenase (quinone), mitochondrial (Plasmodium falciparum (isolate 3D7)), sequence (Q08210 whole entry, looked up): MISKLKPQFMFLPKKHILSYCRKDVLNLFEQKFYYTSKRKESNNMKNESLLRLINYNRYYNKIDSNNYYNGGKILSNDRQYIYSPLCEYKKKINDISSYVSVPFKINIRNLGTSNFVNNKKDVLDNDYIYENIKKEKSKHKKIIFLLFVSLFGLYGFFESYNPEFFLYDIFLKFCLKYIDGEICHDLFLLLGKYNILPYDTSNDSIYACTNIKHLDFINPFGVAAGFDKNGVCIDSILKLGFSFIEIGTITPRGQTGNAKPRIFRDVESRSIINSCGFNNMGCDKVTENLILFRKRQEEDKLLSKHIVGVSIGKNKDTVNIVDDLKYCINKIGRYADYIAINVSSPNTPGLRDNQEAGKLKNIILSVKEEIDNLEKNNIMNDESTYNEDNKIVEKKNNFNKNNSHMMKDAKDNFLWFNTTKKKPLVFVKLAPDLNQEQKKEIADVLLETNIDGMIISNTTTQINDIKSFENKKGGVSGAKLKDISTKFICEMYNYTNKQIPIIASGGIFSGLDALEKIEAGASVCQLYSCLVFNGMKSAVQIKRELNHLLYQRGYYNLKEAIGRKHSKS
Homeobox protein Hox-A13 (Mus musculus), sequence (Q62424 whole entry, looked up): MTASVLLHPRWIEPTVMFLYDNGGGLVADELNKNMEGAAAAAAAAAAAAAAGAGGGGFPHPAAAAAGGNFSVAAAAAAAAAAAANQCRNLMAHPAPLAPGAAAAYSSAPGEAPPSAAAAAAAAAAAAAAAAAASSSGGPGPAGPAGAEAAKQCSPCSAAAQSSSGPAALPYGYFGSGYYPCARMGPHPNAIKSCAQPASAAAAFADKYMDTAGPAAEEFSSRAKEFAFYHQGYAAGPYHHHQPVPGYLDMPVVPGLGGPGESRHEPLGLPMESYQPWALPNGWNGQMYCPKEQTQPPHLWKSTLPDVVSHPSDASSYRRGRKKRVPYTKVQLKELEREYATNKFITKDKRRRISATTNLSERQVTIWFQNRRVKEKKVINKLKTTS

SMILES | z-score [1] | z-score [2] | z-score [3] | composite z-score [4] | z-score [5] | z-score [6] | z-score [7] | z-score [8] | z-score [9] | composite z-score [10] | composite z-score [11] | composite z-score (XIP peptide (Xip251-270)) | z-score [12] | z-score [13] | z-score [14] | z-score [15]
N#Cc1ccc(NN2C(C(O)C(c3ccccc3)c3ccccc3)C=CC3C(=O)N(c4ccccc4)C(=O)C32)cc1 (centres undefined) | -0.554 | 0.551 (inactive) | -1.17 (inactive) | 0.0998 (inactive) | 0.35 (inactive) | 0.826 (inactive) | -0.135 (inactive) | 0.832 (inactive) | 0.0951 | 0.0849 | 0.424 (inactive) | 0.646 | -0.231 | 1.55 (inactive) | 0.377 (inactive) | 0.484 (inactive)
CC(C)C(=C=CC[C@@H](O)c1ccc(OCCO)cc1)C[C@@H](O)COCc1ccccc1 | 0.932 | -2.26 (inactive) | 0.189 (inactive) | -2.2 (inactive) | 0.919 (inactive) | -2 (inactive) | 1.38 (inactive) | 1.29 (inactive) | 1.55 | 0.108 | 0.372 (inactive) | 0.195 | -2.45 | -3.75 (inactive) | -1.27 (inactive) | -0.437 (inactive)
[N-]=[N+]=NCc1ccccc1C[C@]1(C(N)=O)COC(c2ccc(OCCCO)cc2)=N1 | 0.252 | -1.66 (inactive) | 0.424 (inactive) | -0.0854 (inactive) | 0.466 (inactive) | -1.37 (inactive) | 1.23 (inactive) | 1.87 (inactive) | 0.399 | 0.144 | 0.154 (inactive) | 0.817 | -0.486 | -4.67 (inactive) | -0.913 (inactive) | -0.959 (inactive)
O=C1C2C=CC(C(O)Cc3ccccc3)N(n3cnnc3)C2C(=O)N1Cc1ccccc1 (centres undefined) | -0.957 | 0.341 (inactive) | -1.04 (inactive) | 0.293 (inactive) | -0.253 (inactive) | 0.656 (inactive) | -1.08 (inactive) | -1.13 (inactive) | -1.05 | 0.0328 | -0.139 (inactive) | 0.686 | -1.29 | -3.18 (inactive) | -0.179 (inactive) | -0.472 (inactive)
COc1ccc(C(=O)Nc2ccc(CN3C(=O)[C@]4(O[C@H](CCO)[C@@H]([Si](C)(C)c5ccc(OC)cc5)[C@@H]4C)c4ccccc43)cc2)cc1 | -5.44 | -3.84 (inactive) | -9.1 (active) | 0.132 (inactive) | 2.16 (inactive) | 4.35 (inactive) | 0.65 (inactive) | -0.416 (inactive) | -6.25 | 0.0623 | 2.8 (inactive) | 0.618 | -2.82 | -0.677 (inactive) | -0.02 (inactive) | 0.458 (inactive)
COc1ccc([Si](C)(C)[C@@H]2[C@@H](CCO)O[C@]3(C(=O)N(Cc4ccc(N(C=O)c5ccccc5)cc4)c4ccccc43)[C@H]2C)cc1 | -1.59 | 1.76 (inactive) | -2.44 (inactive) | -0.493 (inactive) | 1.46 (inactive) | 4.89 (inactive) | 0.544 (inactive) | -0.339 (inactive) | -2.25 | -0.184 | -0.0075 (inactive) | -0.0404 | -2.7 | -1.54 (inactive) | -1.27 (inactive) | -1.31 (inactive)
COc1ccccc1CN1C(=O)c2ccccc2[C@@H](C(=O)NC2CC2)[C@@H]1c1ccc(CO)cc1 | 0.103 | -0.561 (inactive) | 0.84 (inactive) | -0.245 (inactive) | -0.342 (inactive) | 0.184 (inactive) | 0.421 (inactive) | 0.119 (inactive) | 0.407 | -0.0085 | 0.98 (inactive) | 0.835 | -1.79 | -2.46 (inactive) | 0.0151 (inactive) | 0.351 (inactive)
CO[C@H]1O[C@H](CO)[C@@H](OC(=O)Nc2ccc(C(F)(F)F)cc2)[C@H](OC(=O)Nc2ccc3c(c2)OCO3)[C@@H]1OC(=O)Nc1ccc2c(c1)OCO2 | -1.09 | 0.867 (inactive) | -2.45 (inactive) | 0.524 (inactive) | 1.54 (inactive) | 3.25 (inactive) | 1.53 (inactive) | 0.2 (inactive) | -1.97 | 0.098 | 1.42 (inactive) | 0.901 | -2.09 | -5.46 (inactive) | -0.328 (inactive) | -0.0864 (inactive)
CCOC(=O)C[C@H]1[C@H](OC(=O)c2ccc(C(=O)c3ccccc3)cc2)[C@@H](NC(=O)c2ccc3ccccc3c2)c2cc(OCCCO)ccc2N1C(=O)Cc1ccc(OC)cc1 | -0.0265 | -0.291 (inactive) | 0.238 (inactive) | -0.148 (inactive) | -0.382 (inactive) | 0.4 (inactive) | -0.276 (inactive) | 0.471 (inactive) | 0.287 | -0.12 | 0.135 (inactive) | -0.011 | -1.06 | -1.59 (inactive) | -0.0477 (inactive) | -0.0525 (inactive)
